Experimental data as given in the supplement of paper PMC10981050.
Values joined by “and” are separate entries in the source; they are usually repeats but may differ in a detail not shown here. Equal values may be shown once. Where a name gives a salt, the structure may show the parent alone.

How the values were obtained:
Test in all cases: cell viability relative to vehicle control; higher = less cytotoxic
Settings in all cases: 10 µM
K562 = system: K562
Procedure, shortened: (§1)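 Four leukaemia lines, as CRISPR-edited mutant clones and isogenic wild-type clones, were tested against Selleck bioactive, kinase and epigenetic probe libraries after removal of identity-inconsistent compounds. Cells were exposed to a single 10 µM dose for 48 h, and CellTiter-Glo luminescence was then read. Viability was calculated relative to the on-plate vehicle control.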

MARIMO = system: MARIMO
Procedure, shortened: as §1

MOLM14 = system: MOLM14
Procedure, shortened: as §1

OCI-AML2 = system: OCI-AML2
Procedure, shortened: as §1

Compound | cell viability (K562; SRSF2 genotype: SRSF2 P95H/wt) | cell viability (K562; SRSF2 genotype: SRSF2 wt/wt) [%] | cell viability (MARIMO; SRSF2 genotype: SRSF2 P95H/wt) [%] | cell viability (MARIMO; SRSF2 genotype: SRSF2 wt/wt) [%] | cell viability (MOLM14; SRSF2 genotype: SRSF2 P95H/wt) [%] | cell viability (MOLM14; SRSF2 genotype: SRSF2 wt/wt) [%] | cell viability (OCI-AML2; SRSF2 genotype: P95H/wt) [%] | cell viability (OCI-AML2; SRSF2 genotype: wt/wt) [%]
CO[C@H]1C[C@H](O[C@@H]2/C(C)=C/C[C@@H]3C[C@@H](C[C@]4(CC[C@H](C)[C@@H](C5CCCCC5)O4)O3)OC(=O)[C@@H]3C=C(C)/C(=N/O)[C@H]4OC/C(=C\C=C\[C@@H]2C)[C@]43O)O[C@@H](C)[C@@H]1O [Selamectin] | 16.6% and 37.1% | 27.3 | 3.71 | 4.17 | 38.4 | 17 | 10.6 | 24.5
C=C(C(=O)O)C1CCC(C)C2CCC(C)=CC12 (stereo unspecified) [Artemisic acid] | 114% and 110% | 113 | 108 | 90.8 | 104 | 108 | 99.1 | 103
O=C(O)Cc1ccc(O)cc1 [4-Hydroxyphenylacetic acid] | 100% and 101% | 101 | 96.8 | 104 | 95.7 | 101 | 95.5 | 108
C[C@H](CCC(=O)NCCS(=O)(=O)O)[C@H]1CC[C@H]2[C@@H]3[C@@H](O)C[C@@H]4C[C@H](O)CC[C@]4(C)[C@H]3CC[C@]12C [Tauroursodeoxycholic Acid] | 102% | 99 | 99.4 | 108 | 107 | 103 | 95.8 | 114
Cc1nc2ccc(NC(=O)Nc3ccnc4cccnc34)cc2o1 | 99.3% and 105% | 98.3 | 96.4 | 89.9 | 104 | 107 | 88.2 | 96.4
C/C=C(/C)C(=O)O[C@H]1c2cc(OC)c(OC)c(OC)c2-c2c(cc3c(c2OC)OCO3)C[C@H](C)[C@]1(C)O [Schisantherin B] | 98.1% and 96.8% | 93.7 | 93 | 94.1 | 82.8 | 92.6 | 97.1 | 97
CCCCCCCCCCCC[N+](C)(C)CCOc1ccccc1 [Domiphen Bromide] | 7.02% and 4.79% | 5.16 | 0.45 | 0.55 | 0.35 | 0.39 | 0.4 | 0.43
[Na+].[Na+].[Na+].[Na+].[Na+].[Na+].[O]=[W](=[O])([O-])[O-].[O]=[W](=[O])([O-])[O-].[O]=[W](=[O])([O-])[O-].[O]=[W](=[O])=[O].[O]=[W](=[O])=[O].[O]=[W](=[O])=[O].[O]=[W](=[O])=[O].[O]=[W](=[O])=[O].[O]=[W](=[O])=[O].[O]=[W](=[O])=[O].[O]=[W](=[O])=[O].[O]=[W](=[O])=[O] [SodiuM Metatungstate] | 103% and 109% | 106 | 121 | 106 | 103 | 109 | 88.9 | 93.5
COc1ccccc1C(=O)Nc1cc2c(cc1N1CCCC1)n(C)c(=O)n2C | 91.5% and 100% | 92 | 84.1 | 95.3 | 79.4 | 83.4 | 63.5 | 69.2
C[C@@H]1O[C@@H](O[C@H]2[C@H](Oc3cc(O)c(C(=O)CCc4ccc(O)cc4)c(O)c3)O[C@H](CO)[C@@H](O)[C@@H]2O)[C@H](O)[C@H](O)[C@H]1O [Naringin Dihydrochalcone (Naringin DC)] | 99.7% and 107% | 94.5 | 102 | 105 | 98.4 | 104 | 96.8 | 111
CNCCN(C)Cc1c[nH]nc1-c1ccc(O[C@H]2C[C@H](OCCC3CCOCC3)C2)cc1 | 90% and 92.8% | 89.7 | 89 | 92.4 | 79.4 | 96.4 | 67.1 | 75.1
O=C(NCc1cccc(O)c1)Nc1nc(-c2ccncc2)cs1 | 92% and 95.8% | 106 | 65.6 | 85.8 | 25.3 | 60.8 | 18.8 | 27.6
CC(=O)O[C@]1(C(C)=O)CC[C@H]2[C@@H]3C=C(C)C4=CC(=O)CC[C@]4(C)[C@H]3CC[C@@]21C [Megestrol Acetate] | 90.8% and 87.5% | 86.6 | 56.5 | 46.6 | 84.8 | 87.6 | 61.8 | 73.1
C[C@H]1[C@H](NC(=O)/C(=N\OC(C)(C)C(=O)O)c2csc(N)n2)C(=O)N1S(=O)(=O)O [Aztreonam (Azactam, Cayston)] | 106% and 99.5% | 109 | 96.8 | 112 | 103 | 108 | 98.4 | 104
Cn1c(=O)c2c(ncn2CC(O)CO)n(C)c1=O (stereo unspecified) [Dyphylline (Dilor)] | 101% and 102% | 100 | 94.9 | 105 | 97.8 | 101 | 95 | 102
COc1cc(C)c2c(=O)c(-c3ccccc3)coc2c1 [5-Methyl-7-methoxyisoflavone] | 101% and 95.6% | 92.2 | 85.2 | 90.2 | 97.1 | 92.6 | 93.4 | 88.4
CCCC[C@@H](C=O)NC(=O)[C@H](CC(C)C)NC(=O)OCc1ccccc1 [Calpeptin] | 91.3% and 95.4% | 98.5 | 90.9 | 95.2 | 83.2 | 98.9 | 96.6 | 101
CCCCNc1ccc(C(=O)OCCN(C)C)cc1 [Tetracaine hydrochloride (Pontocaine)] | 99.3% and 87.2% | 90.7 | 93.4 | 105 | 92.2 | 96.2 | 94 | 98.4
CCCc1cc(C)[nH]c(=O)c1CNC(=O)c1cc(-c2ccc(N3CCN(C(C)C)CC3)nc2)cc2c1cnn2C(C)C | 36.5% and 35% | 30.5 | 81.1 | 80 | 49.8 | 60.8 | 4.14 | 31.8
CC(C)(Sc1cc(C(C)(C)C)c(O)c(C(C)(C)C)c1)Sc1cc(C(C)(C)C)c(O)c(C(C)(C)C)c1 [Probucol] | 98.5% and 99.2% | 102 | 99.7 | 105 | 102 | 105 | 105 | 103
CC(=O)O/N=C1\C(=O)N(Cc2cc(Cl)ccc2Cl)c2ccc(Cl)cc21 | 92% and 94.5% | 85.1 | 15.6 | 91.5 | 30.4 | 90.7 | 1.27 | 9.59
O=C(O)Cc1ccccc1Nc1c(Cl)cccc1Cl [Diclofenac Diethylamine] | 102% and 108% | 95.4 | 105 | 101 | 106 | 102 | 105 | 103
